Compound activity from PubChem.
BJeLR lethal: BJeLR cell viability loss. AID 1554. BJeLR (HRASV12) viability, CellTiter-Glo ATP luminescence, 48 h. inhibition, % (test concentration not listed). actives 0.17% (n = 300,000); in the data active means inhibition above about 50%
SARS 3CLpro inh: SARS-CoV 3CLpro protease inhibition; recombinant SARS-CoV 3CLpro, quenched FRET peptide cleavage; inhibition, % at 6 µM; actives 0.14% (n = 290,000); AID 1706; in the data active means inhibition above about 12%
PfHsp40 rescue: restores yeast growth despite PfHsp40 toxicity; S. cerevisiae expressing PfHsp40, growth rescue, ATP luminescence; growth rescue, % at 12.5 µM; actives 0.68% (n = 340,000); AID 504582; in the data active means growth rescue above about 28%, passing the limit was not always enough;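 further: yeast W303a lacking pdr1 and pdr3 grown in galactose medium; growth measured after three days at 30 °C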
MazEF act: increases E. coli MazEF RNase cleavage of RNA | P0AE70 | FAM/BHQ RNA-DNA oligo cleavage fluorescence, 5 h | activation, % at 20 µM | actives 0.32% (n = 350,000); in the data active means activation above about 50%
Target sequence (P0AE70 whole entry, looked up): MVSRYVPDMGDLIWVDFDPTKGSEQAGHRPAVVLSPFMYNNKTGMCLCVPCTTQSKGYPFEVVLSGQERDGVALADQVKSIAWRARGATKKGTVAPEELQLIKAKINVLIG
BH1578 lux ind: induces V. cholerae light production without autoinducers; V. cholerae BH1578 lux reporter, luminescence, 6 h; activation, % at 18.7 µM; AID 588436; actives 0.16% (n = 350,000); in the data active means activation mostly above about 9.7%, no sharp cut-off
DUSP3 inh: DUSP3 (human) phosphatase inhibition. recombinant VHR phosphatase, pNPP absorbance. inhibition, % at 13.3 µM. AID 1654. actives 0.52% (n = 290,000). P51452; in the data active means inhibition above about 50%
Target sequence (P51452 whole entry, looked up): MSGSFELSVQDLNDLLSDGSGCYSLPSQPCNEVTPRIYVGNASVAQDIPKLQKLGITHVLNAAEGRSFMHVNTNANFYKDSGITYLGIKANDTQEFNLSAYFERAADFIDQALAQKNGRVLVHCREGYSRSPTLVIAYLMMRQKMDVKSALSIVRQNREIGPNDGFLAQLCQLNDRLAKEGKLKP
* marks the source's active call; other numbers are inactive results; i = inactive; / = no result given. Rows were chosen to be rich in hits. Some 1.7% of all compounds tested hit in one or more screens of this group.

SMILES | BJeLR lethal | SARS 3CLpro inh | PfHsp40 rescue | MazEF act | BH1578 lux ind | DUSP3 inh
CCOc1cc(/C=C/c2nc3cc(C)c(C)cc3s2)ccc1OCC(=O)N1CCOCC1 | 6 | -2 | 1 | -3 | 0 | 8
O=C(NCc1ccc(F)cc1)C1CC(=O)N(C2CCCCCCC2)C1 (configuration not stated) | 11 | 3 | 0 | -4 | i | 56*
O=C(COC(=O)c1ccc([N+](=O)[O-])o1)NCc1ccc(F)cc1 | / | / | 223* | -6 | 0 | /
COc1ccc(S(=O)(=O)N2c3ccc(F)cc3CCC2C)cc1 (configuration not stated) | 62* | / | 6 | -6 | 0 | /
O=S(=O)(Nc1ccccc1)c1ccc(Oc2ncc(C(F)(F)F)cc2Cl)cc1 | -1 | 8 | 282* | 3 | -1 | -2
Cc1nc(N)nc(N)c1Oc1ccc(Cl)cc1 | / | / | 0 | 0 | 526* | /
CCCc1c(-c2ccc(O)cc2)nn(-c2ccc(O)cc2)c1-c1ccc(O)cc1 | 5 | / | 5 | 51* | i | -1
O=S(=O)(c1cccc(C(F)(F)F)c1)N1CCC(O)(c2cccnc2)CC1 | 5 | -4 | -1 | 6 | 0 | 18
Cc1ccc(C(=O)CC(=O)c2ccc(C(C)(C)C)cc2)cc1 | -11 | 2 | 36* | 0 | 2 | 18
CC1CCCC(C)N1CC(O)COCC1COc2ccccc2O1 (configuration not stated) | 17 | -5 | -1 | 7 | i | 55*
COc1ccc(Cl)cc1NC(=O)Cn1c(C)csc1=O | / | / | 0 | 2 | 0 | /
c1ccc(CSc2ccc(-c3ccccn3)nn2)nc1 | -36 | -5 | 416* | 1 | -1 | 2
COc1ccc(C(=O)NNC(=S)NC(=O)c2ccco2)cc1 | -2 | -4 | 4 | -3 | -2 | 17
COc1ccc(C(C)(O)c2nc(-c3cccs3)cs2)cc1 (configuration not stated) | / | / | / | / | i | /
Cc1ccccc1OCC(=O)NCCCNC(=O)c1ccco1 | 4 | 2 | -1 | -9 | 0 | 23
Cn1cnc2nc[nH]c2c1=S | / | / | -1 | 8 | i | /
COc1ccc(C(CNC(=O)CNC(=O)c2cccc(F)c2)N2CCOCC2)cc1 (configuration not stated) | / | / | / | 3 | 0 | /
CCOC(=O)N1CCN(C(=O)COC(=O)c2ccc([N+](=O)[O-])cc2Cl)CC1 | / | / | 1 | -7 | -1 | /
Cn1cncc1C#Cc1ccc2cc(C3(O)CCCCC3)oc(=O)c2c1 | / | / | -1 | 76* | -1 | /
O=C(CSc1nc2cc(Cl)ccc2s1)NCc1ccc2c(c1)OCO2 | 0 | -2 | -1 | 63* | 0 | 2
C#CC[N+]1(CC#Cc2ccccc2)CCCCC1 | -3 | -4 | 0 | 8 | -2 | 25
CCCCCCCCOc1ccc(C2CC(=O)NC2=O)cc1 (configuration not stated) | 3 | 0 | 66* | 3 | 0 | 4
C[n+]1ccn(CC(=O)c2cc(C(C)(C)C)c(O)c(C(C)(C)C)c2)c1 | -8 | 4 | -1 | 0 | 0 | 24
O=[N+]([O-])c1ccc2[nH]nc(-c3ccccc3)c2c1 | 1 | 3 | 41* | 6 | 0 | -1
Cc1cccc(NC(=O)/C(=C\c2cccs2)NC(=O)c2ccccc2)c1 | 9 | -3 | -1 | 59* | / | 0
SMILES | BJeLR lethal | SARS 3CLpro inh | PfHsp40 rescue | MazEF act | BH1578 lux ind | DUSP3 inh
CC(NC(=S)NCc1ccc(F)cc1)C12CC3CC(CC(C3)C1)C2 (configuration not stated) | -7 | 1 | 157* | -46 | 0 | -1
Cc1cc(/C=C2\C(=O)NC(=O)N(Cc3ccccc3)C2=O)c(C)n1C1CC1 | -2 | 3 | 0 | 725* | -1 | 28
CN1CCN(C(=O)CCN2C(=O)/C(=C/c3cccc(Br)c3)SC2=S)CC1 | 4 | -3 | -1 | 0 | 0 | -4
Clc1ccc(OCc2nc(-c3ccncc3)no2)c(Br)c1 | -2 | 3 | 597* | 7 | 0 | -1
COc1cc2cccc(OC)c(=O)c2c(O)c1OC | 1 | 2 | -1 | 0 | 0 | -1
CCCn1c(SCC(=O)NC(C)(C)C)nnc1-c1ccco1 | -1 | 1 | 0 | 4 | 0 | 53*
COC(=O)Cn1cc(C=C2C(=O)NC(=O)NC2=O)c2ccccc21 | -1 | 0 | 0 | -231 | 1 | 4
CCOc1ccccc1CN1CCN(CCCc2ccccc2)CC1CCO (configuration not stated) | 7 | 1 | 11 | 9 | 5 | 40
O=C(Nc1cc(S(=O)(=O)N2CCCC2)ccc1OCC(F)(F)F)c1ccncc1 | / | / | / | 8 | i | /
Cc1ccc(C)c(NC(=S)N(CCc2nc3cc(C)c(C)cc3[nH]2)Cc2cccnc2)c1 | -13 | 0 | -2 | 19 | i | 53*
COCCC(C(=O)Oc1c(C(C)(C)C)cc(C)cc1C(C)(C)C)c1ccccc1 (configuration not stated) | / | / | 0 | 4 | 1 | /
CCN(CC)c1ccc2cc(C(=O)Nc3cccnc3N3CCOCC3)c(=O)oc2c1 | / | / | / | / | / | 12
CC(C)(C)c1ccc(CC(=O)N2CCC2(C)C(=O)NS(=O)(=O)c2ccc(Cl)s2)cc1 (configuration not stated) | / | / | / | / | i | /
Cc1cccc(OCCOC(=O)C2CCN(S(=O)(=O)c3cccs3)CC2)c1 | -1 | -3 | 102* | -9 | -1 | 9
CC(C)(C)c1cc(NCCCn2ccnc2)n2ncc(-c3ccc(Cl)cc3)c2n1 | -7 | -3 | 70* | -21 | -1 | 53*
Cc1ccc2c(C)nc(Nc3nc(CSc4nnc(C)s4)cc(=O)[nH]3)nc2c1 | / | -2 | 6 | 96* | 0 | 17
Nc1nc(N)c2cc(Sc3ccc4ccccc4c3)ccc2n1 | 60* | 3 | / | 30 | -1 | 23
COc1cc2c(cc1OC)C(c1cccc(Br)c1)CC(=O)N2 (configuration not stated) | 9 | 1 | -1 | 2 | i | 47
Cc1nn(C)cc1C=NCCOCc1ccccc1 | -1 | 1 | 1 | 2 | 0 | 52*
O=C(O)C1Nc2ccc(Br)cc2C2C=CCC12 (configuration not stated) | -9 | 1 | 3 | 6 | 0 | 37
Cc1nc(C(=O)N2CCc3c([nH]c4ccccc34)C2c2cc(F)ccc2F)cs1 (configuration not stated) | 0 | 4 | 2 | -19 | 0 | 4
Cc1ccc(NC(=O)c2ccc(-n3cccn3)c([N+](=O)[O-])c2)cc1 | -6 | -3 | 3 | -2 | i | 29
CC(=O)c1cccc(NC(=O)N2CCc3ccccc3C2)c1 | 10 | 0 | 1 | 8 | 0 | 4
COC(=O)CNC(=S)NC(=O)c1ccc(C(C)(C)C)cc1 | 5 | 5 | 1 | 0 | i | 1
O=C(NCCN1CCOCC1)c1ccc2c(c1)N(Cc1ccc(F)cc1)C(=O)CS2 | -11 | 10 | 1 | -8 | i | 7
